Screening data (PubChem BioAssay)
GASC-1 inh: inhibitors of human GASC-1 (JMJD2C) demethylase. Q9H3R0. GST-JMJD2C(1-420) H3K9me3 demethylation, DELFIA europium. inhibition, % at 2.35 µM. 0.069% of 330,000 active;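 active means more than half of a compound's replicate wells show inhibition beyond 50%, single wells judged on their own value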;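 further: signal counts dimethyl H3K9 product captured on neutravidin plate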
Granule exo inh: blocks lytic granule exocytosis | inhibition, % at 10 µM | TALL-104 LAMP-1 surface exposure, flow cytometry; cells stimulated with thapsigargin and PMA | 0.66% of 360,000 active | AID 651702;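 active means inhibition above about 55%, limit read from the data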
HTR2A ag: agonists of mouse serotonin 5-HT2A receptor (HTR2A); CHO-K1 mHTR2A beta-arrestin complementation, luminescence; percent of 30 µM serotonin response; activation, % at 7.6 µM; 0.66% of 360,000 active;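 active means activation above a run cutoff, the mean activation of all tested compounds plus 3 SD, cut at about 14% in these data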
VLA-4 inh: inhibition in a human VLA-4 binding assay | P13612 | VLA-4 expressing cells, ligand binding flow cytometry | inhibition, % (about 7 µM as worked out from the volumes in the protocol) | 0.2% of 330,000 active | AID 2557; in the data active means inhibition above about 50%
Target sequence (P13612 whole entry, looked up): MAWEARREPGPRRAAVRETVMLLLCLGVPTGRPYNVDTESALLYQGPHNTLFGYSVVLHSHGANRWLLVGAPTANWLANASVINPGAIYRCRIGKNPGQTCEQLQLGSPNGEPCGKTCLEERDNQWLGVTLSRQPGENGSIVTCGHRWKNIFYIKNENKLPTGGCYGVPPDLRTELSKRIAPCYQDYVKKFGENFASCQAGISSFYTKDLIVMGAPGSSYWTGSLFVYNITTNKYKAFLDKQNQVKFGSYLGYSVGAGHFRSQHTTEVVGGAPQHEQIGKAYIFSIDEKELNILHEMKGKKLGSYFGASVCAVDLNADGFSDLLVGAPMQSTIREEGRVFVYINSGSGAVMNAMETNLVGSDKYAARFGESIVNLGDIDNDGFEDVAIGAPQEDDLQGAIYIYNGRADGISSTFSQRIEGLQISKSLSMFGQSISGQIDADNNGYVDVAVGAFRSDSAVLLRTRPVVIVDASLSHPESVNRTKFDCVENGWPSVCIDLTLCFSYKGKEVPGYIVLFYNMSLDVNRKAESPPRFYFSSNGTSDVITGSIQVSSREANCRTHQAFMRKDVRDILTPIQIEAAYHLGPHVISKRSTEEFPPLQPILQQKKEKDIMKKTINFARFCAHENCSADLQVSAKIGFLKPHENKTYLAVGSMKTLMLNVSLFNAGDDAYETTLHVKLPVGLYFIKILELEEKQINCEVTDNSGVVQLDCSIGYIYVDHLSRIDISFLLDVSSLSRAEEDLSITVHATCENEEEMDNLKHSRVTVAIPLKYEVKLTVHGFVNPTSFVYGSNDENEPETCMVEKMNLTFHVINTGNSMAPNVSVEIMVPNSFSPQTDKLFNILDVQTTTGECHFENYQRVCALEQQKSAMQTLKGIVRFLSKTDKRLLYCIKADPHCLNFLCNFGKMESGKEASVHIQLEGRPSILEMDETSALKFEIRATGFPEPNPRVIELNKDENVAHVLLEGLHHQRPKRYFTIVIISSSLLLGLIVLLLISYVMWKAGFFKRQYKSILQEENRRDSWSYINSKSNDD
V-ATPase pH: yeast V-ATPase proton transport regulation by pHLuorin. S. cerevisiae, pHLuorin cytosolic pH fluorescence. response, % at 10 µM. 0.37% of 350,000 active; in the data active means response mostly above about 7.3%, no sharp cut-off; inactive means mostly below about 5.4%; further: actives read high
MEX-5 binding: C. elegans MEX-5 TCR-2 RNA binding activity; Q9XUB2; MEX-5/FITC-TCR2 RNA binding, fluorescence polarization; hits give low values; activity score (negative = inhibition of binding), % at 10 µM; 0.38% of 300,000 active; AID 1832;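 active means inhibition past about -25% in most replicates, and total fluorescence under double the plate's negative control median, limit read from the data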
MOR ag counter: counter-screen for mouse HTR2A agonists: human mu opioid receptor agonists; shares compounds with HTR2A ag; U2OS OPRM1 beta-arrestin PathHunter, luminescence; DMSO 0%, DAMGO 9.3 µM 100%; activation, % at 9.3 µM; 5.3% of 2,300 active;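 active means mean activation above the mean of DMSO-only wells plus 3 SD, cut at about 0.5% in these data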
HTR2A ag conf: confirmation of mouse HTR2A serotonin receptor agonists; shares compounds with HTR2A ag; AID 624381; activation, % at 7.6 µM; 19% of 2,300 active; CHO-K1 PathHunter beta-arrestin recruitment, luminescence; DMSO 0%, 30 µM serotonin 100%;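 active means mean activation across triplicates above the hit threshold derived in the original primary screen, cut at about 15% in these data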
Large screens that a line does not name were inactive (follow-up assays come after a bar, where shown). Shown are actives, neighbours in structure and some others; about 2.2% of the full set was active somewhere.

COCCNC(=O)COC(=O)/C=C/c1c(C)nn(Cc2ccc(Cl)cc2Cl)c1Cl	HTR2A ag 35 | MOR ag counter inactive | HTR2A ag conf inactive
CCCn1c(N)c(Sc2ccc([N+](=O)[O-])cc2)c(=O)n(CCC)c1=O	HTR2A ag 17.1 | MOR ag counter inactive | HTR2A ag conf inactive
Cc1c(NC(=O)COC(=O)C(c2ccc(Cl)cc2)C(C)C)c(=O)n(-c2ccccc2)n1C (stereo not given)	none
Cc1ccc(C)c(N2CCN(C(=O)Cn3c(=O)oc4cc(S(=O)(=O)N5CCCC5)ccc43)CC2)c1	HTR2A ag 29.2 | MOR ag counter inactive | HTR2A ag conf inactive
COc1ccc(C(=O)NCCn2cc(SCC(N)=O)c3ccccc32)cc1	HTR2A ag 16 | MOR ag counter inactive | HTR2A ag conf inactive
Oc1ccc(/C=N/n2c(-c3ccco3)csc2=Nc2cccnc2)c(O)c1	none
Nc1nnc(CC(=O)N/N=C/c2ccc(-c3ccc(Cl)cc3Cl)o2)s1	none
CC(=O)C1=C(C)NC(=O)NC1c1ccc(Cl)cc1 (stereo not given)	HTR2A ag 17.3 | MOR ag counter inactive | HTR2A ag conf inactive
O=C(Cc1ccc(NC(=O)C2CCCN(C(=O)C3CCC3)C2)cc1)Nc1ccc(C(=O)N2CCOCC2)cc1 (stereo not given)	HTR2A ag 17 (no result: GASC-1 inh, VLA-4 inh, MEX-5 binding) | MOR ag counter inactive | HTR2A ag conf inactive
Cc1ccc(N2C(=O)[C@@H]3[C@H](C2=O)[C@H]2C=C(C(=O)c4ccccc4)C=CN2[C@@H]3C(=O)c2ccc(Cl)cc2)cc1	none
O=C(CSc1nn(-c2ccccc2)c(=S)s1)Nn1cnnc1	none
CCSC1=N/C(=C\c2ccc3c(c2)OCO3)C(=O)S1	none
O=C1N(CN2CCN(c3cccc(Cl)c3)CC2)c2ccccc2C12OCCCO2	HTR2A ag 18.4 | MOR ag counter inactive | HTR2A ag conf inactive
COc1ccc(OCC(=O)Nc2ccccc2OC)cc1	none
S=C(NCCN(C1CCCCC1)C1CCCC1)Nc1cccc(Cl)c1	none
CCCCNC(=O)C1(C)CCCCN1C(=O)c1ccc2c(c1)CCO2 (stereo not given)	HTR2A ag 18 (no result: GASC-1 inh, VLA-4 inh, V-ATPase pH, MEX-5 binding) | MOR ag counter inactive | HTR2A ag conf inactive
CCOc1ccc(-n2c(SCc3nc(-c4cccs4)no3)nnc2-c2ccncc2)cc1	HTR2A ag 29 | MOR ag counter inactive | HTR2A ag conf inactive
Cc1cc(C(=O)COC(=O)COc2ccc(C#N)cc2)c(C)n1C1CC1	none
CCOc1ccc(/C=N/N2C(C)CCCC2C)cc1 (stereo not given)	HTR2A ag 17.5 | MOR ag counter inactive | HTR2A ag conf inactive
COc1ccc(CN2CCN(C(=O)c3ccco3)CC2)cc1OCc1ccccc1	HTR2A ag 19 | MOR ag counter inactive | HTR2A ag conf 74
NCCc1ccc(O)c(O)c1	HTR2A ag 42 | MOR ag counter inactive | HTR2A ag conf 140
COC(=O)c1[nH]c2ccccc2c1NC(=O)CCN1CCSCC1	HTR2A ag 16.0 | MOR ag counter inactive | HTR2A ag conf inactive
CCC(c1ccc(O)c(O)c1)C(CC)c1ccc(O)c(O)c1 (stereo not given)	none (no result: GASC-1 inh, VLA-4 inh, MEX-5 binding)
O=C(COC(=O)c1ccc2[nH]c3c(c2c1)CCCC3)Nc1ccccc1Cl	none
O=C(Cc1ccc(NC(=O)C2CCCN(C(=O)C3CC3)C2)cc1)Nc1cccc(C(=O)N2CCCC2)c1 (stereo not given)	HTR2A ag 15 (no result: GASC-1 inh, VLA-4 inh, MEX-5 binding) | MOR ag counter inactive | HTR2A ag conf inactive
COc1ccccc1NC(=O)C(C)OC(=O)CC1CCCCC1 (stereo not given)	none (no result: MEX-5 binding)
O=C(CSc1ccc(-c2ccc(-n3cccn3)cc2)nn1)Nc1ccccc1F	none
Cc1ccc(S(=O)(=O)NC(=O)Nc2cccc(S(=O)(=O)N(C)C)c2)cc1	HTR2A ag 17 (no result: MEX-5 binding) | MOR ag counter inactive | HTR2A ag conf inactive
O=C(Nc1nc2ccccc2[nH]1)C1CCN(C(=O)c2ccc(F)cc2)CC1	none
CCCS(=O)(=O)NC(=O)C1(C)CCCN(C(=O)c2ccccc2C(F)(F)F)C1 (stereo not given)	HTR2A ag 20 (no result: GASC-1 inh, VLA-4 inh, V-ATPase pH, MEX-5 binding) | MOR ag counter inactive | HTR2A ag conf inactive
CCN1C(=O)[C@@H]2[C@H](C1=O)[C@@H]1C(=O)Nc3ccccc3C(=O)N1[C@@H]2c1ccc(OC)cc1	none
Cc1ccc2c(Cl)c(C(=O)NCC(c3ccco3)N3CCCC3)sc2c1 (stereo not given)	none (no result: MEX-5 binding)
Cc1c(NC(=O)C2CC(c3ccc(F)cc3)=NO2)c(=O)n(-c2ccccc2)n1C (stereo not given)	HTR2A ag 15 | MOR ag counter inactive | HTR2A ag conf inactive
COCCN1CCC(CNCc2cn(-c3cc(C)ccc3C)nc2-c2ccccc2)C1 (stereo not given)	none
O=C(O)CCC(=O)N1CCc2cc(S(=O)(=O)N3CCN(c4ccc(F)cc4)CC3)ccc21	HTR2A ag 14.8 | MOR ag counter inactive | HTR2A ag conf inactive
CCc1noc(C)c1C(=O)Nc1nc(-c2ccccc2)c(C(C)=O)s1	HTR2A ag 35.0 (no result: MEX-5 binding) | MOR ag counter inactive | HTR2A ag conf inactive
S=C(NC1CCCCC1)N1CCN(Cc2ccccc2Cl)CC1	HTR2A ag 16.9 | MOR ag counter inactive | HTR2A ag conf inactive
O=C(CN1CCN(Cc2ccccc2F)C1=O)NCCc1ccc(Cl)cc1	HTR2A ag 16 | MOR ag counter inactive | HTR2A ag conf inactive
COc1ccc(C(=O)Oc2ccc3ccc(=O)oc3c2)cc1OC	none
O=[N+]([O-])c1cccc(-c2ccc(/C=N/NC(=S)Nc3ccccc3)o2)c1	none
O=C(NCCN1C(=O)S/C(=C\c2ccc(F)cc2)C1=O)c1cccc(S(=O)(=O)N2CCOCC2)c1	none
Cc1ccc(Cc2c(-c3cccc(Cl)c3)nc3ccc(Cl)cn23)cc1	none (no result: GASC-1 inh, VLA-4 inh, V-ATPase pH, MEX-5 binding)
Cc1nc(-c2nc(-c3c(C(=O)NNC(=O)Nc4cccc(Cl)c4)noc3C)cs2)cs1	HTR2A ag 19 | MOR ag counter inactive | HTR2A ag conf 52
N=c1oc2cc(O)ccc2cc1C(=O)Nc1ccc(F)cc1	none
CCc1cccc(NC(=O)C2CCCN(S(=O)(=O)c3cccs3)C2)c1 (stereo not given)	none
